Inconclusive results are not listed. Active and inactive are the calls of the source. The calls were made as follows, unless noted: active = hit-call score of the fitted dose curve at least 0.9, where 1 is the maximum; inconclusive = response in the unintended direction; inactive = score below 0.9.
Columns and labels:
[1] = TOX21_p53_BLA_p2_viability: Viability Assessment in the Tox21 HCT-116 p53 Agonism Beta-lactamase Assay, Phase 2 (AID 2283591);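 also: compound exposure lasted 16 h at 37 °C; actives lower the ATP signal meaning cytotoxicity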
Method in brief: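 HCT116 p53-bla cells, 4000/well, dosed after 5 h plating (217-fold dilution of DMSO stocks) and incubated 16 h at 37C. Viability taken as cellular ATP by CellTiter-Glo luminescence after 30 min RT; signal loss marks cytotoxicity.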

[2] = biological target: Cellular tumor antigen p53 (Homo sapiens) (UniProt P04637); test: TOX21_p53_BLA_p2_ratio: Tox21 HCT-116 p53 Agonism Beta-lactamase Assay, Ratio, Phase 2 (AID 2283592)
Chain of Cellular tumor antigen p53 (Homo sapiens) (P04637 whole entry, looked up): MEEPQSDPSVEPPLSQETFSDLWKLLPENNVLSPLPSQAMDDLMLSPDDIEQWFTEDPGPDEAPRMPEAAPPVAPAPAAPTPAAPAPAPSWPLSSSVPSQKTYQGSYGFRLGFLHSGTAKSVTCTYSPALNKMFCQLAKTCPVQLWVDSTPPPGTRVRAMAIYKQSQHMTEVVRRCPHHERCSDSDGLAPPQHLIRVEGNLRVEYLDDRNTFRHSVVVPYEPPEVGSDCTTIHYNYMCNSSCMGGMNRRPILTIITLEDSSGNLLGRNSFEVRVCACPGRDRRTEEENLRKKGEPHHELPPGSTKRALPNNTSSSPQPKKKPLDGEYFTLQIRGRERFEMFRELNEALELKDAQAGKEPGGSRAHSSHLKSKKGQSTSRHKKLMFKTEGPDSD
Method in brief: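 DMSO-normalized, positive-direction endpoint derived from the 460 nm/530 nm FRET ratio in HCT116 p53 beta-lactamase reporter cells exposed 16 h at 37C and loaded with CCF4-AM for 2 h.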

[3] = TOX21_p53_BLA_p4_viability: Viability Assessment in the Tox21 HCT-116 p53 Agonism Beta-lactamase Assay, Phase 4 (AID 2283597);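 also: hits lower the luminescence signal meaning cytotoxicity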
Method in brief: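 In this multiplexed secondary endpoint, HCT116 cells (4000 per well, compound at 5 h, 16 h treatment) received CellTiter-Glo after the beta-lactamase read. Luminescence after 30 min RT reflects ATP, and falling signal marks cytotoxicity.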

[4] = biological target: Cellular tumor antigen p53 (Homo sapiens) (UniProt P04637); test: TOX21_p53_BLA_p5_ratio: Tox21 HCT-116 p53 Agonism Beta-lactamase Assay, Ratio, Phase 5 (AID 2283599)
Method in brief: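 HCT-116 p53-bla cells (4000/well) plated 5 h, dosed with compound (217-fold DMSO dilution) for 16 h at 37 C; CCF4-AM substrate 2 h at room temperature. Activity is the 460/530 nm emission ratio (405 nm excitation), fitted in gain-of-signal direction versus DMSO.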

[5] = TOX21_p53_BLA_p5_viability: Viability Assessment in the Tox21 HCT-116 p53 Agonism Beta-lactamase Assay, Phase 5 (AID 2283600)
Method in brief: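 Here cell health was gauged by ATP levels in wells holding 4000 cells, each treated 16 h with DMSO-delivered compounds at 217-fold dilution; reduced luminescence marked toxicity.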

[6] = biological target: Cellular tumor antigen p53 (Homo sapiens) (UniProt P04637); test: TOX21_p53_BLA_p4_ratio: Tox21 HCT-116 p53 Agonism Beta-lactamase Assay, Ratio, Phase 4 (AID 2283601)
Method in brief: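 HCT-116 p53 beta-lactamase reporter cells (4000/well) preincubated 5 h, then compound (217-fold dilution of DMSO stock) for 16 h at 37C. CCF4-AM substrate added 2 h at room temperature; 460/530 nm emission ratio fitted upward versus DMSO.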

[7] = biological target: Cellular tumor antigen p53 (Homo sapiens) (UniProt P04637); test: TOX21_p53_BLA_p3_ratio: Tox21 HCT-116 p53 Agonism Beta-lactamase Assay, Ratio, Phase 3 (AID 2283596)
Method in brief: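 Cells were seeded at 4000/well, rested 5 h at 37C, then dosed with DMSO compound solutions (217-fold dilution) for 16 h. CCF4-AM substrate was loaded for 2 h at room temperature, and the 460/530 nm emission ratio was fitted for gain of signal versus DMSO.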

THRA (gene 7067) = THRA (gene 7067) (UniProt P10827); test: TOX21_TRA_COA_Antagonist_Followup_ratio: Tox21 Thyroid Hormone Receptor alpha Antagonism through Coactivator Recruitment Follow-Up Assay, Ratio (AID 2283953)
Chain of THRA (gene 7067) (P10827 whole entry, looked up, the tested form may be a part): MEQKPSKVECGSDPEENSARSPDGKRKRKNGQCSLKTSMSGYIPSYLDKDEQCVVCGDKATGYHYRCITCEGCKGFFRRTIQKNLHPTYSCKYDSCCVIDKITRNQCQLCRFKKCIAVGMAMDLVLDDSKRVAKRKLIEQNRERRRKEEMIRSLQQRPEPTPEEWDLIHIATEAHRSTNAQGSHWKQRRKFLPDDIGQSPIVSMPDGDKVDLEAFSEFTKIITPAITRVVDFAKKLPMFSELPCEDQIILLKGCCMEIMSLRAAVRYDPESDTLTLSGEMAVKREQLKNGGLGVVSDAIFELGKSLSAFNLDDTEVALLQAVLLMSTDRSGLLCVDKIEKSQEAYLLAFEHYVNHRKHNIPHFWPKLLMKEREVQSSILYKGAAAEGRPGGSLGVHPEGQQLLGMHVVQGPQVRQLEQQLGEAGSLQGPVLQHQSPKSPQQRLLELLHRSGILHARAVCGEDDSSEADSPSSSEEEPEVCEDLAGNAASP
Method in brief: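 GST-TRα LBD 2.5 nM, BSA 0.10%, + cpd; then FITC-SRC-2 peptide 200 nM + Tb-anti-GST Ab 2 nM. TR-FRET ratio 520/495 nm. Norm: DMSO = 0%, T3 = 100%.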

THRB (gene 7068) [8] = biological target: THRB (gene 7068) (UniProt P10828); test: TOX21_TRB_BLA_Antagonist_Followup_ratio: Tox21 Thyroid Hormone Receptor beta Antagonism Beta-lactamase (BLA) Follow-Up Assay, Ratio (AID 2283958)
Chain of THRB (gene 7068) (P10828 whole entry, looked up, the tested form may be a part): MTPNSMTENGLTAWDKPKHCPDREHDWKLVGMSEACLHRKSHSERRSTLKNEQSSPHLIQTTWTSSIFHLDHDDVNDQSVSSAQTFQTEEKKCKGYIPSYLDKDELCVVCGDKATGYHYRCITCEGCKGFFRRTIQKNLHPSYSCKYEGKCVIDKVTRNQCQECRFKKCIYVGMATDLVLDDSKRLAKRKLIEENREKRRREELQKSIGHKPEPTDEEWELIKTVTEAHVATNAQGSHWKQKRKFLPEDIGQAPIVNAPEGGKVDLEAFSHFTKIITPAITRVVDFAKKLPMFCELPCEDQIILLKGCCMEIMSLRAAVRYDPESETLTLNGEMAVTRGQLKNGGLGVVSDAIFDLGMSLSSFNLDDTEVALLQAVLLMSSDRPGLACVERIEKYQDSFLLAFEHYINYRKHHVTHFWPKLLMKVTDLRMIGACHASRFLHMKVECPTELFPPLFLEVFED
Method in brief: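 Cells were plated and allowed to attach for 5 h, then dosed with compounds in DMSO at 11 concentrations for 18 h at 37C. Beta-lactamase reporter activity was measured via CCF4-AM FRET as the 460:530 nm ratio.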

[9] = TOX21_TRB_BLA_Antagonist_Followup_viability: Viability Assessment in the Tox21 Thyroid Hormone Receptor beta Antagonism Beta-lactamase (BLA) Follow-Up Assay (AID 2283961)
Method in brief: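 In the same wells as the reporter read, cell health was gauged by CellTiter-Glo ATP luminescence, with signal loss indicating reduced viability. Cells had been exposed to test compounds for 18 h.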

THRB (gene 7068) [10] = biological target: THRB (gene 7068) (UniProt P10828); test: TOX21_TRB_COA_Antagonist_Followup_ratio: Tox21 Thyroid Hormone Receptor beta Antagonism through Coactivator Recruitment Follow-Up Assay, Ratio (AID 2283967)
Method in brief: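 GST-TRb LBD 5.0 nM + 0.10% BSA, compound added; fluorescein-SRC-2 peptide 200 nM, Tb-anti-GST Ab 2 nM. TR-FRET, ex 340 / em 520:495 ratio. Norm: DMSO 0%, T3 100%.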

[11] = CCTE_Harrill_HTTr_Viability_MCF7: CCTE's 6-hour Cell Viability Assessment for the High-Throughput Transcriptomics (HTTr) Platform, in MCF-7 cells cultured in DMEM + 10% fetal bovine serum, Harrill Lab (AID 2284010; active = hit-call score of the fitted dose curve at least 0.9, where 1 is the maximum; inactive = score below 0.9)
Method in brief: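 Read-out is propidium iodide gain of signal by high-content imaging, reflecting membrane integrity loss. Measurements are taken 6 h after dosing, eight concentrations per chemical, with DMSO serving as baseline for bidirectional curve fitting.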

[12] = CCTE_Harrill_HTTr_Apoptosis_MCF7: CCTE's 6-hour Apoptosis Assessment for the High-Throughput Transcriptomics (HTTr) Platform, in MCF-7 cells cultured in DMEM + 10% fetal bovine serum, Harrill Lab (AID 2284011; active = hit-call score of the fitted dose curve at least 0.9, where 1 is the maximum; inactive = score below 0.9)
Method in brief: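 Apoptosis in MCF-7 cells grown in DMEM with 10% fetal bovine serum was scored after a six hour exposure by high content imaging of caspase-3/7 activation (CellEvent Caspase 3/7 Green), with DMSO serving as negative control and baseline.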

[13] = CCTE_Harrill_HTTr_CellCount_MCF7: CCTE's Cell Proliferation Assessment for the High-Throughput Transcriptomics (HTTr) Platform, Harrill Lab (AID 2284012);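 also: cells exposed to compound for six hours; intended direction is loss of nuclei count meaning fewer cells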
Method in brief: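 Cell count served as viability reporter: loss of Hoechst-stained nuclei, counted by high content imaging, marks decreased growth or survival. Exposure was 6 h in MCF-7 cells across eight concentrations, with DMSO as baseline.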

Measured: outcome

CC[C@H]1NC(=O)[C@@H](NC(=O)c2ncccc2O)[C@@H](C)OC(=O)[C@H](c2ccccc2)NC(=O)[C@@H]2CC(=O)CCN2C(=O)[C@H](Cc2ccccc2)N(C)C(=O)[C@@H]2CCCN2C1=O
inactive: [1] | [2] | [3] | [4] | [5]

O=S(=O)(O)CCS
inactive: [1] | [2] | [3] | [4] | [5] | [6]

O=C1N(c2ccccc2)c2ccccc2C1(Cc1ccncc1)Cc1ccncc1
inactive: [1] | [2] | [3] | [4] | [6]

CCOC(=O)NNc1ccc(N(CC)CC(C)O)nn1 (stereo unspecified)
inactive: [1] | [2] | [3] | [4] | [5] | [6]

CCOC(=O)[C@H](CCc1ccccc1)N[C@H]1CCCN2CCC[C@@H](C(=O)O)N2C1=O
inactive: [1] | [2] | [3] | [4] | [6]

CCCCOCCOC(=O)COc1cc(Cl)c(Cl)cc1Cl
inactive: [1] | [2] | [3]

CN1CCC(CN2c3ccccc3Sc3ccccc32)C1 (stereo unspecified)
inactive: [1] | [2] | [3] | [4]

CCCC(C)C(=O)O (stereo unspecified)
inactive: [1] | [2] | [3] | [4] | [5]

CO[C@H]1O[C@H](CO)[C@@H](O)[C@H](O)[C@H]1O
inactive: [1] | [2] | [3]

Cc1nc(-c2ccc(OCC(C)C)c(C#N)c2)sc1C(=O)O
inactive: [1] | [2] | [7] | THRA (gene 7067) | THRB (gene 7068) [8] | [9] | THRB (gene 7068) [10] | [11] | [12] | [13]

CO/N=C(\C(=O)N[C@@H]1C(=O)N2C(C(=O)[O-])=C(C[n+]3ccc(N)n3CCO)CS[C@H]12)c1csc(N)n1
inactive: [1] | [2] | [3] | [4] | [5]

CC(O)CN(C)C (stereo unspecified)
inactive: [1] | [2] | [3] | [4] | [6]

NCCCCCC(=O)O
inactive: [1] | [2] | [3] | [4] | [5] | [6]

O=S(=O)(Cl)c1c(Cl)cccc1Cl
inactive: [1] | [2] | [3] | [4] | [5] | [6]

CN1CCCN=C1COC(=O)C(O)(c1ccccc1)C1CCCCC1 (stereo unspecified)
inactive: [1] | [2] | [3] | [4] | [6]

CN1CCN(CCCN2c3ccccc3Sc3ccc(S(=O)(=O)N(C)C)cc32)CC1
inactive: [1] | [2] | [3] | [4] | [5] | [6]

CC(=O)c1cc(C)oc1C
inactive: [1] | [2] | [3] | [4] | [5] | [6]

O=C(O)c1cccc(O)c1
inactive: [1] | [2] | [3] | [4] | [6]

CC1c2ccccc2CN1NC(=O)c1ccc(Cl)c(S(N)(=O)=O)c1 (stereo unspecified)
inactive: [1] | [2] | [3] | [4] | [5] | [6]

O=C(CCCN1CCN2CCCC2C1)c1ccc(F)cc1 (stereo unspecified)
inactive: [1] | [2] | [3]

CCCCCCCCCCC(=O)O
inactive: [1] | [2] | [3] | [4] | [5]

CC1=C2[C@@H]([C@H](C)CC[C@H]2/C=C(\C)C(=O)O)[C@H](O)C1
inactive: [1] | [2] | [3] | [4] | [6]

Nc1ccccn1
inactive: [1] | [2] | [3] | [4] | [5] | [6]

CCCCCCCC/C=C\CCCCCCCCN
inactive: [1] | [2] | [3] | [4] | [6]

Cc1ccc(N=Nc2c(O)c(C(=O)O)cc3ccccc23)c(S(=O)(=O)O)c1
inactive: [1] | [2] | [3] | [4] | [6]

O=C=Nc1ccc(Cl)c(Cl)c1
inactive: [1] | [2] | [3] | [4] | [5] | [6]

Cc1cc(Cl)c(C)cc1Cl
inactive: [1] | [2] | [3] | [4] | [6]

O=C1NC(=O)[C@@]2(CCOc3ccc(F)cc32)N1
inactive: [1] | [2] | [3] | [4] | [5] | [6]

CCCCOC(=O)c1ccccc1C(=O)OCC(CC)CCCC (stereo unspecified)
inactive: [1] | [2] | [3]
